This is a sample that favours compounds with a hit; in the whole collection about 17% have one here.
HepG2 tox: qHTS for Inhibitors of TGF-b: Cytotox Counterscreen; HepG2 CAGA-GFP viability, ATP luminescence, 18 h; 410,000 tested, 0.76% active; Potency, µM (series often up to 46.1 µM), usual class: cytotoxic; AID 588856, 2011
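HepG2 CAGA-GFP cells (1000/well, DMEM with 1% FBS) received compound, then TGF-beta at 500 pg/mL final, and were incubated 18 hours at 37 degrees C. Viability was read by CellTiter-Glo luminescence. Media-only wells were set as complete cell-killing and DMSO as no toxicity.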
S2 tox: Viability Counterscreen for Primary qHTS for Inhibitors of ATXN expression. Potency, µM (series often up to 56.7 µM), hits mostly cytotoxic. 400,000 tested, 0.49% active. AID 651635, 2014. S2 cells (HEK-293 line with an ATXN2-luciferase reporter) viability, CellTiter-Fluor protease fluorescence, 24 h; note: nearly all actives have a fitted effect of over 40% in size
ATXN2 expr inh: Primary qHTS for Inhibitors of ATXN expression; HEK-293 ATXN2-luciferase reporter, luminescence, 24 h; Potency, µM (top dose mostly 57 µM), most hits filed as inhibitors; 360,000 tested, 0.72% active; AID 1745845, 2022; note: nearly all actives have a fitted effect of over 55% in size
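qHTS (up to 57 uM final) was run with 24 h compound exposure of reporter cells at 37 °C. Each well was multiplexed: SteadyGlo luminescence measured ATXN2-luciferase expression after a fluorogenic Gly-Phe-AFC viability readout (25 uM final).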
TDP1 cell CPT: qHTS for Inhibitors of human tyrosyl-DNA phosphodiesterase 1 (TDP1): qHTS in cells in presence of CPT | chicken DT40 Tdp1-/-;hTDP1 cells + 20 nM CPT, ATP luminescence, 48 h | Potency, µM (top dose mostly 46.2 µM), actives largely listed as inhibitors | 420,000 tested, 12% active | AID 686979, 2013; note: nearly all actives have a fitted effect of over 55% in size
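Chicken DT40 Tdp1-/- cells stably complemented with human TDP1 were seeded at 400 cells/well in medium containing 20 nM camptothecin, exposed to pin-transferred compounds, and grown at 37 °C for at least 48 hr. Viability was read as ATP luminescence.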
DT40 TDP1 no CPT: qHTS for Inhibitors of human tyrosyl-DNA phosphodiesterase 1 (TDP1): qHTS in cells in absence of CPT. DT40 Tdp1-/- hTDP1 cells, no CPT, ATP luminescence, 48 h. Potency, µM (doses to about 46.2 µM), actives largely listed as inhibitors. 420,000 tested, 15% active; note: nearly all actives have a fitted effect of over 55% in size
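DT40 Tdp1-/-;hTDP1 cells, no CPT (DMSO vehicle only), 400 cells/well; compounds pin-transferred; ≥48 hr, 37 °C; CellTiter-Glo 30 min RT dark, luminescence read.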
TGFb inhibitor: qHTS for Inhibitors of TGF-b; AID 588855, 2011; HepG2 CAGA-GFP TGF-b/SMAD3 reporter, GFP fluorescence, 18 h; TGF-beta stimulated, 500 pg/mL final; Potency, µM (top dose mostly 46.1 µM), actives largely listed as inhibitors; 410,000 tested, 1.2% active; note: nearly all actives have a fitted effect of over 65% in size
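Smad-responsive CAGA-GFP expression was quantified in HEPG2 cells exposed to compounds and 500 pg/mL final TGF-beta for 18 h at 37 degrees C; unstimulated wells defined full inhibition.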
Numbers stand for hits; i = inactive; ? = inconclusive; nt = not tested or not shown; [ ] = remark or other dose. Calls come from the whole dose curve; as a rule, active = well fitted curve in the direction sought with a large enough effect; inconclusive = small, poorly fitted or top-dose-only effect, or another doubt; inactive = no such curve, though single readings can be large; an effect the other way counts as inactive or inconclusive.

SMILES	HepG2 tox	S2 tox	ATXN2 expr inh	TDP1 cell CPT	DT40 TDP1 no CPT	TGFb inhibitor
CCCCc1c(-c2ccccc2OC)ncn1Cc1cccc(-c2ccccc2)c1	nt	?	28.2µM	11.6µM	6.51µM	nt
COc1ccc(CNc2nc3c(-c4cccc(F)c4)nnn3c3ccccc23)cc1	i	i	i	?	?	i
O=C1c2cccc3c([N+](=O)[O-])ccc(c23)C(=O)N1CCc1ccccn1	i	i	i	13µM	5.17µM	i
O=C(NCCC(=O)N1CCN(S(=O)(=O)c2ccccc2)CC1)c1ccc(Br)cc1	i	i	i	i	i	i
CCc1ccc(C(=O)NN(C(=O)c2ccc(CC)cc2)C(C)(C)C)cc1	i	i	i	?	?	i
Cc1ccc(-c2nnc(Nc3ccc(O)cc3)c3ccccc23)cc1S(=O)(=O)NCC1CCCO1 (centres undefined)	i	?	i	?	23µM	6.3µM
COc1ccc2[nH]c3c(c2c1)CCN1C(=O)C(CC(=O)NCc2ccco2)C[C@H](C(=O)N2CCCCC2)[C@@]31C (some centres undefined)	i	i	i	i	?	i
Cc1c(-c2ccccc2)nc2c(Cl)cccc2c1C(=O)OCC(=O)c1ccc(F)cc1	i	i	i	?	5.8µM	i
NCCNc1cccc2ccccc12	nt	i	?	?	?	nt
Cc1ccc(Cn2c(CCCNC(=O)c3ccco3)nc3ccccc32)cc1	i	i	i	?	?	i
Cc1nc(-c2ccc(F)cc2)sc1CCNC(=O)c1cccs1	i	?	i	21µM	?	i
O=C(Nc1ccc2oc(-c3cccc4c(Br)cccc34)nc2c1)c1cccc(Cl)c1	i	i	i	i	?	i
CCCCN1C2CCCC1CC(NC(=O)c1cccc(OC)c1)C2 (centres undefined)	i	i	i	i	i	i
COc1cccc(/C=N/NC(=O)c2cc3c(OC)cccc3[nH]2)c1OC	i	i	i	i	7.31µM	?
O=C(CSc1ccccc1F)NCCCN1CCCC1=O	i	i	i	i	i	i
O=c1[nH]c(-c2ccccc2Cl)nc2c1sc(=S)n2-c1ccccc1	i	i	i	i	?	i
NC(=O)CN(N=Nc1cccc([N+](=O)[O-])c1)c1cccc([N+](=O)[O-])c1	i	i	i	?	?	i
CC1CCN(S(=O)(=O)c2cccc(C(=O)NC3CCCCC3)c2)CC1	i	i	i	i	i	i
COc1ccc(N2CCN(CC(=O)N3CCC(C)CC3)CC2)cc1	i	i	i	i	i	i
CCCCOC(=O)c1cccnc1	i	i	i	i	i	i
COc1ccc(N2CCN(CC(=O)Nc3ccc(C)c(C)c3)CC2)cc1	i	i	i	i	i	?
CCOC(=O)c1ccc(NC(=O)CSc2nc3ccccc3c(=O)n2CCC(=O)NC2CCCCC2)cc1	i	i	i	i	i	i
Fc1ccc2nc(Nc3nc4c(F)cccc4s3)sc2c1	i	i	i	?	?	?
COc1cc(/C=N\Nc2ccc([N+](=O)[O-])cc2)ccc1OCC(=O)Nc1ccc(C)c(C)c1	i	?	i	?	18.4µM	i
Cc1ccc2c(c1)N(CC(=O)NCc1ccccc1Br)C(=O)c1cccnc1O2	i	nt	nt	?	i	i
SMILES	HepG2 tox	S2 tox	ATXN2 expr inh	TDP1 cell CPT	DT40 TDP1 no CPT	TGFb inhibitor
Cn1c(-c2ccccc2)c(C#Cc2ccc(N)cc2)c2ccccc21	i	i	i	?	i	3.5µM
Cc1ccc(-n2ccc(=O)c(C(=O)Nc3ccc(S(=O)(=O)Nc4onc(C)c4C)cc3)n2)cc1	i	i	i	i	i	i
Cc1nc2scc(-c3cccs3)c2c(=O)n1-n1cccc1	i	i	i	i	?	i
CCCCOc1ccc(C(=O)NCCc2csc3nc(-c4ccccc4F)nn23)cc1	i	i	i	26µM	?	i
Cc1cc(C)c(NC(=O)Cn2ccn(-c3cccc(Cl)c3)c(=O)c2=O)c(C)c1	i	nt	nt	?	?	i
COc1cc(OC)nc(Nc2nc(C(N)c3ccccc3Cl)cs2)n1 (centres undefined)	i	?	i	?	26µM	i
CC(C)(C)c1ccc(C(=O)NNc2cc(N3CCCCC3)nc(N3CCCCC3)n2)cc1	i	i	i	26µM	?	i
CCCCOCCCNC(=O)C[C@@H]1C[C@@]2(C(=O)OCC)CCC=C2N(Cc2cccc3ccccc23)C1=O	nt	?	?	21µM	18µM	nt
Cc1cccc(CNC(=O)c2sc3ncnc(N(C)C4CCCCC4)c3c2C)c1	i	?	?	18µM	21µM	?
CC(=O)NCCn1c(SCc2ccccc2C)nc2ccccc2c1=O	i	nt	nt	?	16µM	?
O=C(NCc1cccs1)C1CCN(c2ccc(S(=O)(=O)N3CCOCC3)cc2Cl)CC1	i	i	i	3.66µM	2.59µM	?
N#CC1(Nc2cccc(Cl)c2)CCCC1	i	i	i	i	i	i
CC(=O)Nc1ccc(OCC(O)Cn2cnc3ccccc32)cc1 (centres undefined)	i	i	i	i	i	i
Cc1ccc(-c2csc(NC(=O)CSc3nc(C)cc(=O)[nH]3)n2)cc1	i	i	i	18µM	18µM	i
CCOc1ccc(-c2cc(CCCC(=O)NCCc3ccccc3)no2)cc1	i	i	i	i	i	i
O=C(COC(=O)c1cc(S(=O)(=O)N2CCOCC2)ccc1F)NCc1ccc2c(c1)OCO2	i	i	i	i	i	i
COc1cccc(Cn2cnc(-c3ccccc3OC)c2-c2cccs2)c1	nt	i	i	?	?	nt
Cc1ccc(C(=O)CCS(=O)(=O)c2ccc(Br)cc2)cc1	i	i	i	5.2µM	5.2µM	?
O=C(NCc1nnc(SCC(=O)N2CCC(Cc3ccccc3)CC2)o1)c1ccccc1F	i	i	i	?	16µM	i
O=[N+]([O-])c1cc([N+](=O)[O-])c(Oc2cc(Cl)ccc2Cl)cc1NC1CCCCCCC1	i	i	i	18.4µM	?	?
CCN1C(=O)C(O)(c2c(C)[nH]c3ccccc23)c2ccccc21 (centres undefined)	i	i	i	?	?	i
COc1ccc(Nc2ncnc3c2nc2n3CCCCC2)cc1	i	i	i	i	?	i
CC(=O)NC(c1ccco1)c1cc(F)c2cccnc2c1O (centres undefined)	8.91µM	14.1µM	?	nt	nt	?
